ClpP mod: qHTS Assay for Activators of ClpP; Potency, µM (series often up to 57.5 µM), inactives show at the top dose activity change, negative = active; purified B. subtilis ClpP, FRET peptide cleavage, 20 min; AID 651965, 2013; 340,000 compounds, 1.9% hits; active = well fitted falling curve with a large enough effect; inconclusive = small, poorly fitted or top-dose-only effect; inactive = no such curve, though single readings can be large or run the other way; also: potency is read from the fitted curve at half-maximal effect; the source files actives as falling curves though it sought activators and does not explain the sign; nearly all actives have a fitted effect of over 65% in size
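Buffer: 100 mM Tris/HCl pH8, 100 mM KCl, 0.05% low protease BSA, 2.5% glycerol, 0.01% Tween-20. ClpP 10 microg/mL final; 20 min RT; delta FRET normalized to ADEP and DMSO controls.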
TDP1 cell CPT: DT40-hTDP1 cell growth loss with CPT; 420,000 compounds, 12% hits; AID 686979; Potency, µM (highest dose often 46.2 µM), for the others: at the highest dose activity change, negative = growth inhibition, hits mostly inhibitors; chicken DT40 Tdp1-/-;hTDP1 cells + 20 nM CPT, ATP luminescence, 48 h; also: potency is read from the fitted curve at half-maximal effect; % is scaled to controls: 0 for no effect and ±100 for the full control effect; nearly all actives have a fitted effect of over 55% in size
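Chicken DT40 Tdp1-/- cells stably complemented with human TDP1 were seeded at 400 cells/well in medium containing 20 nM camptothecin, exposed to pin-transferred compounds, and grown at 37 °C for at least 48 hr. Viability was read as ATP luminescence.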
DRD3 antagonist: blocks the human D3 dopamine receptor; P35462; max response, negative = inhibition, %; 360,000 compounds, 2.5% hits; D3R cells, DiscoveRx beta-arrestin luminescence, antagonist mode; hits give low values; in the data active = max response below about -50%; inconclusive = no clear call, values can overlap the other calls; also: % is scaled to controls: 0 for no effect and ±100 for the full control effect
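Cells plated overnight at 1500 cells/well, then exposed to library compounds with dopamine controls for 90 minutes at 37 degrees C. DiscoveRx reagent added for 30–60 minutes at room temperature; luminescence read, quantitative HTS format.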
TDP1 cell noCPT: qHTS for Inhibitors of human tyrosyl-DNA phosphodiesterase 1 (TDP1): qHTS in cells in absence of CPT | DT40 Tdp1-/- hTDP1 cells, no CPT, ATP luminescence, 48 h | Potency, µM (titrated, usually from 46.2 µM), without a hit: at the top dose activity change, negative = growth inhibition, usual class: inhibitors | 420,000 compounds, 15% hits; also: potency is read from the fitted curve at half-maximal effect; % is scaled to controls: 0 for no effect and ±100 for the full control effect; nearly all actives have a fitted effect of over 55% in size
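Stably hTDP1-transfected Tdp1-null chicken DT40 cells were treated with library compounds minus camptothecin and grown for at least 48 hr at 37 °C, after which cellular ATP was quantified by luminescence.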
D3 ag: activates the human D3 dopamine receptor; AID 652048; 410,000 compounds, 0.58% hits; max activation, %; D3R DiscoveRx beta-arrestin cells, luminescence, 90 min; P35462; in the data active = max activation above about 30%; also: 0% is about no effect
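Agonist mode: compounds and dopamine controls were applied to plated cells for 90 min at 37 degrees C after an overnight attachment at 1500 cells/well. Luminescent read-out followed 30 - 60 minutes at room temperature with DiscoveRx detection reagent.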
IL-1B inflam inh: blocks inflammasome-driven IL-1 beta release | activity change, % at 57.5 µM | AID 743279 | THP-1 LPS/ATP IL-1B secretion, AlphaLISA, 16 h; hits give low values | 360,000 compounds, 4.7% hits; in the data active = activity change below about -50%; inconclusive = mostly about -30% to -49%; also: % is scaled to controls: 0 for no effect and ±100 for the full control effect
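THP-1 cells pretreated 1 hr with compounds (up to 57.5 uM final), then stimulated with LPS (250 ng/mL final) plus ATP (1.25 mM final); secreted IL-1B measured by AlphaLISA after 16 hr, decreased signal indicating inhibition.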
An asterisk follows results filed as active; u = inconclusive; x = no result shown; ! = a repeat was not active; [ ] = another dose, or the depositor's remark. Sampled rows, rich in hits. Any-hit rate of the full collection: about 21%. Unless noted, calls follow the shape of the dose curve; as a rule, active = well fitted inhibition curve with a large enough effect; inconclusive = small, poorly fitted or top-dose-only effect; inactive = flat fitted curve, though single readings scatter.

SMILES	ClpP mod	TDP1 cell CPT	DRD3 antagonist	TDP1 cell noCPT	D3 ag	IL-1B inflam inh
CC(=O)Nc1ccc(-c2ccnc3c2CC(C)(C(=O)NCCc2ccccc2)O3)cc1 (configuration not stated)	4.3%	u	-114.9*	-15.6%	-21.3	-16.6
O=c1cnc2cnc(Oc3cccc(Cl)c3)nc2n1C[C@H]1CCCO1	x	u	x	-16.6%	x	x
Nc1c(Cl)ncnc1NCCO	-0.7%	2.3%	6.0	17.8%	-0.2	37.5
Cc1cccc(NC(=S)N(CCN(C)C)Cc2cc3cc(C)cc(C)c3[nH]c2=O)c1	2.2%	u	1.9	u	-5.4	-3.3
C=CCN(C(C(=O)OC)C(C)C)S(=O)(=O)CCNCc1ccccc1 (configuration not stated)	1.5%	u	-16.7	u	-1.4	92.4
CN1CCN(C(c2ccccc2Cl)c2sc3nc(-c4ccco4)nn3c2O)CC1 (configuration not stated)	3.8%	0.3%	x	-3.0%	-8.6	x
CN(C(=O)COC(=O)/C=C/c1ccc(C(F)(F)F)cc1)c1c(N)n(Cc2ccccc2)c(=O)[nH]c1=O	1.7%	6.51µM*	10.0	6.51µM*	-0.3	-3.5
O=C(Cn1cnc2ccccc2c1=O)Nc1ccc2c(c1)OCO2	1.2%	2.9%	23.7	-5.5%	2.1	-5.4
O=C(Cn1c(=O)n(Cc2nc(-c3ccccc3)no2)c(=O)c2ccccc21)Nc1cccc(Cl)c1	u	u	x	u	-9.9	x
COC(=O)C1c2ccccc2-c2ccccc21	x	3.7%	1.5	3.0%	2.7	-18.2
CC(C)CC1Nc2ncnc(N3CCOCC3)c2N(Cc2ccc(Br)cc2)C1=O (configuration not stated)	-0.5%	u	-13.1	u	2.0	9.9
COc1ccccc1N1CCN(C(=O)CSc2nc(-c3ccc(C(C)C)cc3)no2)CC1	-4.6%	23.1µM*	x	6.51µM*	15.2	x
O=C(NCc1ccco1)Nc1ccccc1Cl	1.0%	-7.6%	26.8	0.8%	1.3	u
Oc1ccc(Br)cc1/C=N/Nc1nc(N2CCCCC2)nc(N2CCOCC2)n1	x	14.6µM*	5.9	u	-6.2	u
CSCCC(NC(=O)c1ccccc1Cl)C(=O)N1CCN(C(C)=O)CC1 (configuration not stated)	0.9%	-8.7%	10.6	0.1%	4.0	2.0
O=C(Nc1c[nH]c(=O)[nH]c1=O)c1cccc([N+](=O)[O-])c1	-2.1%	u	-6.7	-11.2%	-5.1	11.5
Cc1ccc(S(=O)(=O)NCc2nc(-c3cccc(C)c3)no2)cc1	-1.4%	u	x	u	-13.2	x
CC1=NN(c2ccccc2)C(=O)C1N=Nc1ccc(S(N)(=O)=O)cc1 (configuration not stated)	0.8%	-2.1%	-8.2	4.4%	3.0	55.4
CC(C)(C)c1ccc(OCC(=O)NCCN2CCCC2)cc1	-1.2%	-2.9%	-56.6*	-0.9%	0.3	14.5
O=C(CCC(=O)c1cccs1)NCCc1ccc(F)cc1	-0.3%	-0.1%	-16.4	-13.1%	-8.6	31.2
Cc1ccc(N(C(=O)c2snc(C(N)=O)c2N)C(CC(C)C)C(=O)NC2CCCC2)cc1 (configuration not stated)	x	u	0.0	u	10.2	3.1
Cc1ccc2c(c1)N(C(=O)CCC(=O)NCCCN1CCOCC1)CCO2	-1.0%	6.7%	8.1	-6.7%	-1.4	-7.8
CCc1ccc2nc(N(CCN(C)C)C(=O)/C=C/c3cccs3)sc2c1	0.3%	u	6.3	u	-11.0	-81.0*
O=C1c2[nH]nc(-c3ccccc3O)c2C(c2ccc(Cl)cc2)N1Cc1ccco1 (configuration not stated)	-2.5%	16.4µM*	x	u	3.0	x
Cc1ccc2sc(N(Cc3cccnc3)C(=O)CCOc3ccccc3)nc2c1C	-1.0%	23.1µM*	x	18.4µM*	3.0	x
